Experimental data taken from paper PMC12864922, “TDP-43 directly inhibits mRNA accumulation in neurites through modulation of mRNA stability”.
Whole data set: some 9,900 sequences, median “r (bound/input frequency ratio)” near 0.7, cut for the highest 2% near 6.5. This excerpt belongs to a sample that is enriched for the highest values.

B1: ENSMUSG00000022095.190|Fam160b2 (ssRNA)
RNA: GGGAGUUCUACAGUCCGACGAUCGCUUCGAUAUCCGCAUGCUAUUCCCUCCUGGGCAAGGAGGAGCAGGCCAGAGCCCCUUUUGCUUCCUUUUCCUGCCCAUGCCACCUCUCGAAGCCGGGCACAGGUUGCCAGGAGGUGACAUGAAAGAGGAGGAAACUCCAUGACCUCUACAUCCCCCGCAGUCCUCCCAGCGGGGGAGGACUUCUCUGCUGCUCCGAAGAACAUCAUGCACUCCUGUGUGUGUGUGUGAGUGUGUGUGUGUGUGUGUGUGUGUGUGUGUGUGUAUGUGUGUGUAUAUGUGCUCUUGCGGUCGCACUAGUGUGGAAUUCUCGGGUGUCAAGG
B2: ENSMUSG00000022095.192|Fam160b2 (ssRNA)
RNA: GGGAGUUCUACAGUCCGACGAUCGCUUCGAUAUCCGCAUGCUACAAGGAGGAGCAGGCCAGAGCCCCUUUUGCUUCCUUUUCCUGCCCAUGCCACCUCUCGAAGCCGGGCACAGGUUGCCAGGAGGUGACAUGAAAGAGGAGGAAACUCCAUGACCUCUACAUCCCCCGCAGUCCUCCCAGCGGGGGAGGACUUCUCUGCUGCUCCGAAGAACAUCAUGCACUCCUGUGUGUGUGUGUGAGUGUGUGUGUGUGUGUGUGUGUGUGUGUGUGUGUAUGUGUGUGUAUAUGUGUGUGUGUGUGUGCUCUUGCGGUCGCACUAGUGUGGAAUUCUCGGGUGUCAAGG
B3: ENSMUSG00000022095.194|Fam160b2 (ssRNA)
RNA: GGGAGUUCUACAGUCCGACGAUCGCUUCGAUAUCCGCAUGCUAGGCCAGAGCCCCUUUUGCUUCCUUUUCCUGCCCAUGCCACCUCUCGAAGCCGGGCACAGGUUGCCAGGAGGUGACAUGAAAGAGGAGGAAACUCCAUGACCUCUACAUCCCCCGCAGUCCUCCCAGCGGGGGAGGACUUCUCUGCUGCUCCGAAGAACAUCAUGCACUCCUGUGUGUGUGUGUGAGUGUGUGUGUGUGUGUGUGUGUGUGUGUGUGUGUAUGUGUGUGUAUAUGUGUGUGUGUGUGUGUAUGUGUGUGUGCUCUUGCGGUCGCACUAGUGUGGAAUUCUCGGGUGUCAAGG
B4: ENSMUSG00000022095.191|Fam160b2 (ssRNA)
RNA: GGGAGUUCUACAGUCCGACGAUCGCUUCGAUAUCCGCAUGCUACCUGGGCAAGGAGGAGCAGGCCAGAGCCCCUUUUGCUUCCUUUUCCUGCCCAUGCCACCUCUCGAAGCCGGGCACAGGUUGCCAGGAGGUGACAUGAAAGAGGAGGAAACUCCAUGACCUCUACAUCCCCCGCAGUCCUCCCAGCGGGGGAGGACUUCUCUGCUGCUCCGAAGAACAUCAUGCACUCCUGUGUGUGUGUGUGAGUGUGUGUGUGUGUGUGUGUGUGUGUGUGUGUGUAUGUGUGUGUAUAUGUGUGUGUGCUCUUGCGGUCGCACUAGUGUGGAAUUCUCGGGUGUCAAGG
B5: ENSMUSG00000022095.184|Fam160b2|231:244;246:260 (ssRNA)
RNA: GGGAGUUCUACAGUCCGACGAUCGCUUCGAUAUCCGCAUGCUACAGGCAUUACCUCACAACAGGCCUGCAGUUGUUGGCUUCCCUCCUGGGCAAGGAGGAGCAGGCCAGAGCCCCUUUUGCUUCCUUUUCCUGCCCAUGCCACCUCUCGAAGCCGGGCACAGGUUGCCAGGAGGUGACAUGAAAGAGGAGGAAACUCCAUGACCUCUACAUCCCCCGCAGUCCUCCCAGCGGGGGAGGACUUCUCUGCUGCUCCGAAGAACAUCAUGCACUCCACACACACACACACACACACACACACACACCUCUUGCGGUCGCACUAGUGUGGAAUUCUCGGGUGUCAAGG
B6: ENSMUSG00000022095.186|Fam160b2|219:232;234:260 (ssRNA)
RNA: GGGAGUUCUACAGUCCGACGAUCGCUUCGAUAUCCGCAUGCUACACAACAGGCCUGCAGUUGUUGGCUUCCCUCCUGGGCAAGGAGGAGCAGGCCAGAGCCCCUUUUGCUUCCUUUUCCUGCCCAUGCCACCUCUCGAAGCCGGGCACAGGUUGCCAGGAGGUGACAUGAAAGAGGAGGAAACUCCAUGACCUCUACAUCCCCCGCAGUCCUCCCAGCGGGGGAGGACUUCUCUGCUGCUCCGAAGAACAUCAUGCACUCCACACACACACACACACACACACACACACACACACACACACACCUCUUGCGGUCGCACUAGUGUGGAAUUCUCGGGUGUCAAGG
B7: ENSMUSG00000022095.186|Fam160b2 (ssRNA)
RNA: GGGAGUUCUACAGUCCGACGAUCGCUUCGAUAUCCGCAUGCUACACAACAGGCCUGCAGUUGUUGGCUUCCCUCCUGGGCAAGGAGGAGCAGGCCAGAGCCCCUUUUGCUUCCUUUUCCUGCCCAUGCCACCUCUCGAAGCCGGGCACAGGUUGCCAGGAGGUGACAUGAAAGAGGAGGAAACUCCAUGACCUCUACAUCCCCCGCAGUCCUCCCAGCGGGGGAGGACUUCUCUGCUGCUCCGAAGAACAUCAUGCACUCCUGUGUGUGUGUGUGAGUGUGUGUGUGUGUGUGUGUGUGUGUGCUCUUGCGGUCGCACUAGUGUGGAAUUCUCGGGUGUCAAGG
B8: ENSMUSG00000022095.193|Fam160b2 (ssRNA)
RNA: GGGAGUUCUACAGUCCGACGAUCGCUUCGAUAUCCGCAUGCUAGGAGCAGGCCAGAGCCCCUUUUGCUUCCUUUUCCUGCCCAUGCCACCUCUCGAAGCCGGGCACAGGUUGCCAGGAGGUGACAUGAAAGAGGAGGAAACUCCAUGACCUCUACAUCCCCCGCAGUCCUCCCAGCGGGGGAGGACUUCUCUGCUGCUCCGAAGAACAUCAUGCACUCCUGUGUGUGUGUGUGAGUGUGUGUGUGUGUGUGUGUGUGUGUGUGUGUGUAUGUGUGUGUAUAUGUGUGUGUGUGUGUGUAUGUGCUCUUGCGGUCGCACUAGUGUGGAAUUCUCGGGUGUCAAGG
B9: ENSMUSG00000022095.185|Fam160b2 (ssRNA)
RNA: GGGAGUUCUACAGUCCGACGAUCGCUUCGAUAUCCGCAUGCUAUUACCUCACAACAGGCCUGCAGUUGUUGGCUUCCCUCCUGGGCAAGGAGGAGCAGGCCAGAGCCCCUUUUGCUUCCUUUUCCUGCCCAUGCCACCUCUCGAAGCCGGGCACAGGUUGCCAGGAGGUGACAUGAAAGAGGAGGAAACUCCAUGACCUCUACAUCCCCCGCAGUCCUCCCAGCGGGGGAGGACUUCUCUGCUGCUCCGAAGAACAUCAUGCACUCCUGUGUGUGUGUGUGAGUGUGUGUGUGUGUGUGUGUGCUCUUGCGGUCGCACUAGUGUGGAAUUCUCGGGUGUCAAGG

Molecular target: TDP-43 (Homo sapiens, UniProt Q13148 1-414)
Assay: RNA Bind-n-Seq with designed 260-mer pool; 25 mM Tris-HCl, 150 mM KCl, 3 mM MgCl2, BSA (printed 500 mg/mL), 20 units/mL SUPERase IN; pH not stated; 500 nM RNA pool, 1 h, 4 C; TDP-43 5, 50, 500 nM; high values mean tight binding
Details: protein: recombinant; tags: SBP (GST cleaved off with PreScission; pGEX-GST-SBP)
Method in brief: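 The incubation lasted 1 h at 4 °C and used 500 nM of an in vitro-transcribed 260-nt 3′ UTR oligo pool with recombinant SBP-tagged TDP-43 at 5, 50 or 500 nM immobilized on streptavidin beads. It took place in 25 mM Tris-HCl, 150 mM KCl, 3 mM MgCl2, BSA and SUPERase IN. Bound RNA was washed, eluted with biotin, converted to cDNA, PCR-amplified and sequenced to give R, each oligo's normalized abundance in the bound sample divided by that in input. Two independent protein batches provided the duplicates.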

Sequence of TDP-43 (Q13148 whole entry): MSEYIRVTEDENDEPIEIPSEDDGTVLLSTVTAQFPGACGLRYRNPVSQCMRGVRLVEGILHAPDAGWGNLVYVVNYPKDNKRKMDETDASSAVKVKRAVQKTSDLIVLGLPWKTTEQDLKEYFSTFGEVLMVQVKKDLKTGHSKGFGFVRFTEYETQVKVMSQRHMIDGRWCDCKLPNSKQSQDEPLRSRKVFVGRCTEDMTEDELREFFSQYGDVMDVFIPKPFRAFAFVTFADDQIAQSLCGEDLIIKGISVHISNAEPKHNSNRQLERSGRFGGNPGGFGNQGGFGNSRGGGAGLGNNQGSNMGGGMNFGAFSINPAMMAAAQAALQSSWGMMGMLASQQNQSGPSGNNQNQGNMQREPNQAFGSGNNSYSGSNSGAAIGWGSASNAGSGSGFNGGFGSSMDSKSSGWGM

Binder | binding signal
B1 | 7.2 R (bound/input frequency ratio)
B2 | 8.2 R (bound/input frequency ratio)
B3 | 7.48 R (bound/input frequency ratio)
B4 | 5.73 R (bound/input frequency ratio)
B5 | 3.13 R (bound/input frequency ratio)
B6 | 2.91 R (bound/input frequency ratio)
B7 | 6.14 R (bound/input frequency ratio)
B8 | 8.43 R (bound/input frequency ratio)
B9 | 4.85 R (bound/input frequency ratio)
